# Results published in PubChem BioAssay (NCATS).
# Inconclusive results are not listed. Entries that show only a call come without a potency. Calls of active or inactive are those of the source. The call rests on the fitted dose curve; in most records, active means well fitted cell-killing curve with a large enough effect; inconclusive means small, poorly fitted or top-dose-only effect, or effect the other way, or another doubt; inactive means no such curve, though single readings can be large or run the other way.
# Experiment: Identifying Small Molecule Inhibitors of Pancreatic Cancer Stem Cells (A2780, Spheroid) (AID 1259357);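 further: spheroids pre-formed over 14 days in stem cell medium on hydrogel; compound exposure lasted 48 h before the ATP luminescence read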
# Details: Potency: A2780 spheroid viability; series mostly up to 46.1 µM
# Description: Progenitor-like cancer cells, often referred to as cancer stem cells (CSC), are believed to be the drivers of therapeutic resistance and rapid recurrence. CSCs are postulated to reside in specific niches characterized by low oxygen tension, limited nutrient supply, and high redox load. Selectively targeting CSC, alone or in combination with cytotoxic agents, as a means to produce durable remissions is an appealing concept. Modeling these cells in in vitro setting is an important step in finding new therapies and/or targets. Multiple reports highlight that forcing cells in culture into 3-dimensionaly architectures (spheroids) re-establishes key progenitor-like transcriptional signatures. Pancreatic cancer is among the diseases with the most dismal outlook which is driven, largely, by recurance following front-line therapies. […] In hopes of deriving new insight into the targeting of these pancreatic CSCs we examined three established pancreatic cancer cell lines in cytotoxicity assays versus a collection of approved and investigational drugs. Importantly, we screened these lines as traditional monolayer (2D) and spheroid (3D) formats to gain an appreciation of agents with differential activity.
# Multicellular tumor spheroids from Panc1, MiaPaCa-2, and the primary low-passage tissue culture line SB.06 were seeded in stem cell media (SCM) in nonadherent 6-well plates coated with hydrogel (Corning Life Sciences, Chelmsford, Mass) and pancreatic spheres generated for 14 days before screening. Cells were seeded into 1536-well solid-bottom white tissue culture treated Greiner Bio One Plates (789173-F) using a MultiDrop Combi (Thermofisher Scientific) dispenser and a small sterile cassette. One column was media alone to be used as a :"no cells" control. The plates were then covered with sterilized stainless steel gasketed lids from Kalypsys. After allowing cells to attach for 4 hours, 23 nL of test compound or control (negative control DMSO and positive control 9.2 uM Bortezomib-final) were added from a 1536-well polypropylene compound source plate to each well using a 1536 head pin tool from Kalypsys. Cells were then incubated for 48 hours at 37C, 95% relative humidity and 5% CO2. After 48 hours, plates were removed from the incubator and 3 uL of CellTiter-Glo (Promega) was added using an Aurora Flying Reagent Dispenser Bioraptor. Plates were incubated at room temperature for 10 minutes prior to reading the luminescence on the Viewlux (PerkinElmer). The relative luciferase units are used to calculate the percent activity using the activity of DMSO in the cells and no cells columns for normalization of no inhibition and full inhibition respectively.
# Potency means the concentration at half of the fitted maximal effect.
row,SMILES,Potency
1,Oc1cccc(-c2nc(N3CCOCC3)c3oc4ncccc4c3n2)c1,0.833 µM (active)
2,Nc1nc2[nH]cc(CCc3ccc(C(=O)N[C@@H](CCC(=O)O)C(=O)O)cc3)c2c(=O)[nH]1,inactive
3,CCCS(=O)(=O)Nc1ccc(F)c(C(=O)c2c[nH]c3ncc(Cl)cc23)c1F,inactive
4,S=C(NCc1ccc2c(c1)OCO2)N1CCN(c2ncnc3c2oc2ccccc23)CC1,16.6 µM (active)
5,COc1ccc(COc2cc3oc(=O)c4cc(C(C)O)ccc4c3cc2OC)cc1 (stereo not drawn),inactive
6,COc1cc(F)c(F)c(Nc2ccc(I)cc2F)c1NS(=O)(=O)C1(C[C@H](O)CO)CC1,inactive
7,CS(=O)(=O)Oc1ccc2c(NC(N)=O)c(C(=O)c3ccc(Cl)cc3Cl)oc2c1,11.8 µM (active)
8,COc1ccc(-c2ccc3c(N4CCOC[C@H]4C)nc(N4CCOC[C@H]4C)nc3n2)cc1CO,0.0187 µM (active)
9,O=C(C1CC1)N1CC[C@@H](Cn2c(-c3ccc(-c4ccc5occc5c4)cc3)nc3cnccc32)C1,0.469 µM (active)
10,CCC(=O)N[C@H]1CC[C@H](C(=O)N(C)c2ccc(-c3nc4ccccc4o3)cc2)C1,14.8 µM (active)
11,COc1ccc2c3n(c(=NC(=O)c4cccnc4)nc2c1OC)CCN3,3.32 µM (active)
12,Cc1cc2c(F)c(Oc3ncnn4cc(OC[C@@H](C)O)c(C)c34)ccc2[nH]1,inactive
13,Cc1cc(SCc2sc(-c3ccc(C(F)(F)F)cc3)nc2C)ccc1OCC(=O)O,inactive
14,C[C@@H]1C[C@H]2[C@@H]3CCC4=CC(=O)C=C[C@]4(C)C3(F)[C@@H](O)C[C@]2(C)[C@@]1(O)C(=O)CO (stereo partly drawn),inactive
15,O=C(O)c1ccc(-c2c[nH]c3ccc(-c4ccccc4)cc23)cc1C1CCCC1,inactive
16,CN(C)c1ccc(Nc2nc(N)n(C(=O)c3c(F)cccc3F)n2)cc1,18.7 µM (active)
17,N#Cc1ccc(C(c2ccc(C#N)cc2)n2cncn2)cc1,inactive

row,SMILES,Potency
1,C[C@]12CCC(=O)C=C1CC[C@@H]1[C@@H]2[C@@H](O)C[C@@]2(C)[C@H]1CC[C@]2(O)C(=O)CO,inactive
2,CN[C@@H](C)C(=O)N[C@H]1CCCC[C@H]2CC[C@@H](C(=O)N[C@@H](c3ccccc3)c3cn(CCCCc4ccc(CCCCn5cc([C@@H](NC(=O)[C@@H]6CC[C@@H]7CCCC[C@H](NC(=O)[C@H](C)NC)C(=O)N76)c6ccccc6)nn5)cc4)nn3)N2C1=O,inactive
3,CCOc1ccc(Cc2cc([C@@H]3O[C@H](CO)[C@@H](O)[C@H](O)[C@@H]3O)ccc2Cl)cc1,inactive
4,COc1ccc(-c2c(-c3ccc(O)cc3O)n[nH]c2C)cc1,inactive
5,CCCCCCCc1ccc(CCc2cccc(O)c2C(=O)O)cc1,inactive
6,O=C(C=Cc1ccc(/C=C/C(=O)Nc2ccc(C3=NCCN3)cc2)cc1)Nc1ccc(C2=NCCN2)cc1,inactive
7,COCCNCCCn1c(C(=O)CF)c(-c2ccc(C)cc2)c2c(N)ncnc21,inactive
8,O=c1ncn2nc(Sc3ccc(F)cc3F)ccc2c1-c1c(Cl)cccc1Cl,14.8 µM (active)
9,Cc1csc(NC(=O)c2sc3nc4c(c(C(F)(F)F)c3c2N)CCC4)n1,inactive
10,O=C1CCCC2=C1C(c1[nH]ncc1Cl)N=C(Nc1nc3ccccc3o1)N2 (stereo not drawn),inactive
11,CCC(C)n1ncn(-c2ccc(N3CCN(c4ccc(OC[C@H]5CO[C@](Cn6cncn6)(c6ccc(Cl)cc6Cl)O5)cc4)CC3)cc2)c1=O (stereo partly drawn),4.69 µM (active)
12,CCCc1nc2c(C)cc(-c3nc4ccccc4n3C)cc2n1Cc1ccc(-c2ccccc2C(=O)O)cc1,inactive
13,O=C(Nc1cccnc1)N1CCC(Cc2cccc(Oc3ccc(C(F)(F)F)cn3)c2)CC1,18.7 µM (active)
14,Cc1oncc1C(=O)Nc1ccc(C(F)(F)F)cc1,inactive
15,CNC(=O)c1ccc(N2C(=S)N(c3ccc(C#N)c(C(F)(F)F)c3)C(=O)C2(C)C)cc1F,0.166 µM (active)
16,Cc1n[nH]c(C)c1Cc1sc2c(c1C(=O)N1C[C@H](O)CO1)c(=O)n(C)c(=O)n2CC(C)C,inactive
